Screening results (PubChem BioAssay)
IMPase inh – cell-permeable inhibitors of inositol monophosphatase (IMPase); P97697; CHO-M1 cells, IP1 accumulation, HTRF TR-FRET ratio; inhibition (IP1 accumulation), % at 46.1 µM; 120,000 tested, under 10 active; active = well fitted curve in the direction sought with a large enough effect in the signal ratio, not every such curve was filed as active; inconclusive = small, poorly fitted or top-dose-only effect, or a change in a side signal; inactive = no such curve, though single readings can be large or run the other way; the % refers to the signal ratio;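 also: cells stimulated with carbachol in lithium chloride buffer; plate controls were DMSO basal wells for no effect and reference inhibitor wells for full effect; higher means more IMPase inhibition seen as more IP1 and lower FRET ratio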
Target sequence (P97697 whole entry, looked up): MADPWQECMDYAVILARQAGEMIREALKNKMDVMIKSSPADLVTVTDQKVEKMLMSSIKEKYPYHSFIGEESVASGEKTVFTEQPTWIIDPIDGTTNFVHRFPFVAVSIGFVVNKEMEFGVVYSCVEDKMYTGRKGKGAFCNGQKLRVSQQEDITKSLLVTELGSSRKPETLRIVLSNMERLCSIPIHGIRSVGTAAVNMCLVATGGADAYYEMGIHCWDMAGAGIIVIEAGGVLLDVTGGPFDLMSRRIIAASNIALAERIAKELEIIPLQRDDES
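CHO-M1 cells (CHO stably expressing M1 receptor), compound up to 46 uM final, stimulated with carbachol (50 uM as added) in buffer with 50mM LiCl, pH 7.4, 30 min at 37C. Cytosolic IP1 read by TR-FRET; AC50 from Hill fits.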
IMPase Li inh – membrane-permeable IMPase blocker, potentiated with lithium | Potency, µM (top dose mostly 59.4 µM), for the others: top-dose activity, negative = IMPase inhibition, most hits filed as inhibitors | CHO-M1 cells, IP1 TR-FRET (IP-One), carbachol + lithium | hit rate 0.35% among 210,000 | AID 1457;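 also: IP1 builds up when IMPase is blocked and the TR-FRET signal falls; potency is read from the fitted curve at half-maximal effect; plate controls were basal vehicle for no effect and high inhibitor control for full effect; nearly all actives have a fitted effect of over 50% in size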
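CHO cells stably expressing M1 receptor (2000/well) were cultured 16–30 h, then exposed to compounds with a small lithium addition for 30 min at 37C. IP1 was measured by TR-FRET competition; AC50 from Hill fits.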
HTT aggregate – mutant huntingtin aggregation inhibition | hit rate 1.1% among 220,000 | PC12 HttQ103-GFP aggregates, Acumen cytometry, 40 h | Potency, µM (doses to about 46.1 µM), without a hit: at the highest dose activity change, negative = inhibition, hits mostly inhibitors; also: potency is read from the fitted curve at half-maximal effect; % is scaled to controls: 0 for no effect and ±100 for the full control effect; nearly all actives have a fitted effect of over 60% in size
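Using laser scanning cytometry, GFP-positive aggregates were counted after lysis of PC12 cells induced with 100 nM tebufenozide to express HTT exon 1 Q103–GFP. Compounds were tested in titration.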
HPGD block – blocks human HPGD enzyme activity. P15428. purified HPGD, NADH fluorescence kinetic, PGE2 substrate. Potency, µM, without a hit: at the highest dose activity change, negative = inhibition, actives largely listed as inhibitors. hit rate 4.3% among 150,000; active = well fitted inhibition curve with a large enough effect, not every such curve was filed as active; inconclusive = small, poorly fitted or top-dose-only effect, or another doubt; inactive = no such curve, though single readings can be large or run the other way; also: potency is read from the fitted curve at half-maximal effect; % is scaled to controls: 0 for no effect and ±100 for the full control effect
Target sequence (P15428 whole entry, looked up): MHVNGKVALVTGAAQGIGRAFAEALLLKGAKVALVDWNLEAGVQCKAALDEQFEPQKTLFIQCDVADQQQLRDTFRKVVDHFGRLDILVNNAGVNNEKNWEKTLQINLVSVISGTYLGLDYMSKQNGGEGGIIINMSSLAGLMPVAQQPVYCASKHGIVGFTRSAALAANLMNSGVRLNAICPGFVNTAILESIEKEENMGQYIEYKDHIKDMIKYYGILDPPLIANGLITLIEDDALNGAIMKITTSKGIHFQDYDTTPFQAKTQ
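20 nM HPGD preincubated 15 min at room temperature with compound in 50 mM Tris-HCl pH 8, 0.01% Tween 20. Started with 1 mM NAD+ and 30 uM prostaglandin E2; NADH fluorescence (360/450 nm) read 5 times over 30-s intervals, last minus first.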
ALDH1A1 inh – blocks purified human ALDH1A1 activity; P00352; Purified ALDH1A1, NADH fluorescence, propionaldehyde substrate; Potency, µM (doses to about 75.3 µM), for inactives: at the top dose activity, negative = inhibition, actives largely listed as inhibitors; hit rate 7.3% among 220,000; AID 1030; active = well fitted inhibition curve with a large enough effect, not every such curve was filed as active; inconclusive = small, poorly fitted or top-dose-only effect, or another doubt; inactive = no such curve, though single readings can be large or run the other way;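 also: potency is read from the fitted curve at half-maximal effect; plate controls were no enzyme wells and a reference inhibitor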
HTT ATP protect – protects HTT-Q103 PC12 cells, measured by ATP; AID 1471; hit rate 0.14% among 230,000; Potency, µM (highest dose often 56.4 µM), for inactives: cytoprotection (ATP increase), most hits filed as activators; PC12 HTT-Q103 induced, cytoprotection, ATP luminescence, 40 h; also: potency is read from the fitted curve at half-maximal effect; % of control where 0% means no effect; nearly all actives have a fitted effect of over 45% in size
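Rat PC12, Q103 Htt exon1-GFP fusion, ecdysone promoter; tebufenozide inducer 100 nM final; compound titration; qHTS, 1500 cells/well; ATPlite luminescent read.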
* = called active by the depositor; ? = inconclusive; / = no result given; [ ] = dose if it differs, or a comment. A selection: hits, their analogues and other compounds. The true share with any hit is near 9.4%. Unless noted, calls follow the shape of the dose curve; as a rule, active = well fitted curve in the direction sought with a large enough effect; inconclusive = small, poorly fitted or top-dose-only effect, or another doubt; inactive = no such curve, though single readings can be large; an effect the other way counts as inactive or inconclusive.

SMILES	IMPase inh	IMPase Li inh	HTT aggregate	HPGD block	ALDH1A1 inh	HTT ATP protect
Cc1cc(C)nc(Sc2ncnc(N)c2[N+](=O)[O-])n1	/	2%	10µM*	/	8%	4%[10 µM]
Cc1nn(-c2ccccc2)c(C)c1NC(=O)Cc1cccs1	/	8%	-2%	16µM*	-4%	-26%
CC(C)c1ccc(OCC(=O)Nc2cccc(C(=O)Nc3ccccc3C(=O)O)c2)cc1	/	-9%	15%	/	20µM*	3%[10 µM]
Cc1cc(Br)c(NC(=O)CCl)c(Br)c1	/	-16%	-13%	-22%	-16%	15%[10 µM]
CC(C)CSc1ccccc1NC(=O)c1sc2nc(-c3ccncc3)ccc2c1N	-3	/	/	/	/	/
COC(=O)c1c(-c2ccc(C(C)(C)C)cc2)csc1NC(=O)C1C2CCC(O2)C1C(=O)O (configuration not stated)	/	1%	7%	3.2µM*	5µM*	/
COc1ccc(C(=O)/C=C/N(C)C)cc1	-1	-3%	22%	25µM*	7.9µM*	-21%[10 µM]
CCOC(=O)c1ccc(NC(=O)c2c(-c3c(F)cccc3Cl)noc2C)cc1	2	/	/	/	/	/
NCCCC(N)CC(=O)NCC1NC(=O)C(CO)NC(=O)C(N)CNC(=O)C(C2CCN=C(N)N2)NC(=O)/C(=C\NC(N)=O)NC1=O (configuration not stated)	/	6%	/	1%	1%	-79%
Cc1nn(-c2ccccc2)c2c1C(=O)N(c1ccccc1)C(=O)C(C)(C)C2	2	5%[38.3 µM]	-1%	-21%	13µM*	-7%
OC1(c2ccc3c(c2)OCO3)CCN(Cc2ccc(F)cc2)CC1	/	/	-19%[9.22 µM]	/	/	2%[10 µM]
CCOC(=O)c1c(C)cc(O)c(C)c1O	/	1%	/	-9%	1%	/
O=C(c1ccco1)N1CCC2(CC1)CCN(c1ccc(-c3ccccc3)cc1)CC2	/	8%	/	-9%	-5%	-1%
O=C(CCNS(=O)(=O)c1ccc(Br)cc1)NC1CCCCC1	/	-9%	-5%	/	-3%	-28%
CCC(C)C1/C=C\CCCC(=O)N1Cc1ccc(C)cc1 (configuration not stated)	/	8%	/	-10%	-7%	-13%
CCCCCCCCCC(=O)O[C@H](CC(=O)O)C[N+](C)(C)C	-7	0%	/	-5%	-1%	-36%
O=C(O)[C@H](Cc1cc(I)c(O)c(I)c1)C1CCCCC1	/	2%	/	-11%	-13%[13.5 µM]	-11%[10 µM]
CCOC(=O)c1c(/N=C/c2cc([N+](=O)[O-])ccc2O)sc(C)c1C	/	-4%	?	-11%	20µM*	8%[10 µM]
O=C(/C=C/C=C/c1ccc2c(c1)OCO2)N1CCCCC1	/	2%	/	16µM*	?	-143%
O=c1ncn(-c2ccc(F)cc2)c2ncccc12	1	13%[38.3 µM]	9%	-6%	2%	-2%
Cc1nn(C)c(Oc2ccccc2)c1CCNC(=O)CCl	/	-5%	10%[9.22 µM]	/	22µM*	21%[10 µM]
CNCC(=O)NCC(=O)N[C@@H](Cc1ccccc1)C(=O)N[C@@H](CC(C)C)C(=O)O	/	-5%	/	/	-4%	-14%
CN(C(=O)c1cccs1)c1ccc(OCC(=O)Nc2ccc(C(=O)O)cc2)cc1	/	/	?	/	/	0.89µM*
O=C(CCc1nc2ccccc2c(=O)[nH]1)OCC(=O)N1CCN(S(=O)(=O)c2ccccc2)CC1	-3	-25%[38.3 µM]	-5%	3%	-3%	-11%
CC[C@H]1OC(=O)[C@H](C)C(=O)[C@H](C)[C@@H](OC2O[C@H](C)C[C@H](N(C)C)[C@@H]2O)[C@@](C)(OC)C[C@@H](C)C(=O)[C@@H](C)C2N(CCCCn3cnc(-c4cccnc4)c3)C(=O)O[C@@]21C (some centres not stated)	/	/	6%	/	/	-19%
SMILES	IMPase inh	IMPase Li inh	HTT aggregate	HPGD block	ALDH1A1 inh	HTT ATP protect
CC(C)(C)c1ccc(-c2noc(CCC(=O)NCC3CCCO3)n2)cc1 (configuration not stated)	0	7%[38.3 µM]	?	13µM*	-7%	-110%
Cc1nc(NC(=O)C(Cl)Cl)sc1C(=O)N(C)C	/	9%	0%	-16%	-6%	?
C=C1c2cccc(OC)c2O[C@H](C(=O)OCC)[C@@H]1CCC(C)C	/	6%	/	-28%	?	0%
CCCn1c(-c2ccc(F)cc2)nc2c(NCCCCN(CC)CC)nc(C)nc21	/	14%	/	?	?	-22%
Cc1ccc(OCC(=O)N2CCN(c3nnc(-c4ccc(C)cc4)c4ccccc34)CC2)cc1	6	29%[38.3 µM]	3%[9.22 µM]	-16%	14µM*	-84%
CC(=O)Nc1cccc(NC(=O)C(=O)c2cn(CC(=O)N3CCCCC3)c3ccccc23)c1	/	-12%	-1%	/	?	-90%
Cc1ccc(N/N=C2/CCCNC2=O)cc1	0	4%[38.3 µM]	-5%	-15%	22µM*	-15%
CC(C)[C@@H](CC(=O)N[C@@H]1CCCC[C@H]1C(=O)N[C@H](CC(=O)N[C@@H](CCC(=O)O)CC(=O)O)Cc1ccccc1)NC(=O)C[C@H](Cc1c[nH]c2ccccc12)NC(=O)[C@@H]1CCCC[C@H]1N	/	3%	/	-1%	?	?
Cc1cc2cc(CNC(=O)c3ccc(S(=O)(=O)N4CCCC4)cc3)ccc2n1C	-13	20%[38.3 µM]	-1%	-6%	20µM*	9%[10 µM]
C/C(=N\Nc1ccc(Cl)cc1)c1ccccn1	6	40%[38.3 µM]	-19%	-15%	?	7%
CCOC(=O)c1c(NC(=O)c2ccco2)sc2c1CCCCC2	2	22%[38.3 µM]	-24%	?	?	-31%
CCOC(=O)CN1C(=O)C(O)(CC(=O)c2ccco2)c2ccccc21 (configuration not stated)	4	-11%[38.3 µM]	7%	-9%	0.16µM*	0%
Cc1ccc2c(c1)cc(CN(C(=O)N1CCOCC1)C1CCCC1)c1nnnn12	/	-3%	-2%[9.22 µM]	/	2%	-9%[10 µM]
CCOC(=O)/C=C1\NC(C)(C)Cc2cc(OC)c(OC)cc21	-10	-4%[38.3 µM]	-4%	-5%	-4%	-16%
